Test results: the supplement of paper PMC10849652
The full data set covers some 7,900 targets. This sample favours those with a hit. About 0.6% of all pairs of compound and target were hits. A number with no mark means an inactive call.

Legend:
Assay in all cases: log2 fold change, soluble protein after heating vs DMSO (PISA); higher = thermal stabilisation; K562 cells, 10 uM, 30 min; active = over 0.2 and 3.5 SD of the protein, either way, in both replicates (recomputed)
[1] = compound: C1COCCN1CCN2C3=CC=CC=C3N=C2NC(=O)C4=CC(=CC=C4)[N+](=O)[O-] [IRAK-1-4 Inhibitor I]
Procedure, shortened: (§1)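 Soluble protein was quantified by TMTpro 16plex LC-MS/MS after channel sums were equalised. It was obtained as the supernatant after 21,000xg for 90 min from pooled aliquots of K562 cells (2×10^6 cells/mL, 10 μM compound, 30 min) heated for 3 min across 48°C-58°C and extracted in PBS with 0.5% NP-40 at 4°C. Thermal stability values are relative to control samples and come from duplicates. They are given as log2 fold changes.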

[2] = compound: C=CC(=O)N1CCC[C@@H](n2nc(-c3ccc(Oc4ccccc4)cc3)c3c(N)ncnc32)C1 [ibrutinib]
Procedure, shortened: as §1

[3] = compound: CC(=O)c1cnc2ccc(-c3cc(Cl)c(O)c(Cl)c3)nc2c1N[C@H]1CC[C@H](CN(C)C)CC1
Procedure, shortened: as §1

[4] = compound: CC(C)(C)Cn1c(N)nc2ccc(-c3[nH]c(C(C)(C)C)nc3-c3ccc(F)cc3)nc21 [ralimetinib]
Procedure, shortened: as §1

[5] = compound: CC(C)(O)CC(=O)NCCn1ccc2ncnc(Nc3ccc(Oc4cccc(C(F)(F)F)c4)c(Cl)c3)c21
Procedure, shortened: as §1

[6] = compound: CC(C)C1=C2N=C(C=C(N2N=C1)NCC3=CC=CC=C3)NCCCCCCN
Procedure, shortened: as §1

[7] = compound: CC(C)C[C@@H](C=O)NC(=O)[C@H](CC(C)C)NC(=O)[C@H](CC(C)C)NC(=O)OCc1ccccc1
Procedure, shortened: as §1

[8] = compound: CC(C)N(C[C@H]1O[C@@H](n2cnc3c(N)ncnc32)[C@H](O)[C@@H]1O)[C@H]1C[C@@H](CCc2nc3cc(C(C)(C)C)ccc3[nH]2)C1 [pinometostat]
Procedure, shortened: as §1

[9] = compound: CC1=C(C(CC(=O)N1)C2=CC=C(C=C2)C(F)(F)F)C(=O)NC3=C(C=C4C(=C3)C=NN4)F
Procedure, shortened: as §1

[10] = compound: CC1=C(C2=C(C=C1)C(=O)C3=CC=CC=C3N2CCCN)C
Procedure, shortened: as §1

[11] = compound: CC1=C(C=C(C=C1)NC(=O)C2=CC(=CC=C2)C(C)(C)C#N)NC3=CC4=C(C=C3)N=CN(C4=O)C
Procedure, shortened: as §1

[12] = compound: CC1=C(C=C(C=C1)NC(=O)C2=CC(=CC=C2)N(C)C)NC(=O)C3=CC=C(C=C3)O
Procedure, shortened: as §1

[13] = compound: CC1=CC=C(C=C1)SC2=C3C=C(SC3=CN=C2)C(=O)N
Procedure, shortened: as §1

[14] = compound: CC1=NC(=CC=C1)C2=C(N=C(N2)C(C)(C)C)C3=CC4=NC=CN=C4C=C3
Procedure, shortened: as §1

[15] = compound: CCCCN(Cc1ccc(C(=O)NO)cc1)C(=O)Nc1ccccc1 [Nexturastat A]
Procedure, shortened: as §1

[16] = compound: CCCS(=O)(=O)Nc1ccc(F)c(C(=O)c2c[nH]c3ncc(-c4ccc(Cl)cc4)cc23)c1F [vemurafenib]
Procedure, shortened: as §1

[17] = compound: CCCS(=O)(=O)Nc1ccc(F)c(C(=O)c2c[nH]c3ncc(Cl)cc23)c1F
Procedure, shortened: as §1

[18] = compound: CCCc1cc(C)[nH]c(=O)c1CNC(=O)c1cc(-c2ccnc(N3CCN(C)CC3)c2)cc2c1cnn2C(C)C
Procedure, shortened: as §1

[19] = compound: CCN(CC)Cc1ccc2cc(COC(=O)Nc3ccc(C(=O)NO)cc3)ccc2c1 [givinostat]
Procedure, shortened: as §1

[20] = compound: CCN(CCCOc1ccc2c(Nc3cc(CC(=O)Nc4cccc(F)c4)[nH]n3)ncnc2c1)CCOP(=O)(O)O [barasertib]
Procedure, shortened: as §1

Chain of UniProt P78382 (P78382 whole entry, looked up): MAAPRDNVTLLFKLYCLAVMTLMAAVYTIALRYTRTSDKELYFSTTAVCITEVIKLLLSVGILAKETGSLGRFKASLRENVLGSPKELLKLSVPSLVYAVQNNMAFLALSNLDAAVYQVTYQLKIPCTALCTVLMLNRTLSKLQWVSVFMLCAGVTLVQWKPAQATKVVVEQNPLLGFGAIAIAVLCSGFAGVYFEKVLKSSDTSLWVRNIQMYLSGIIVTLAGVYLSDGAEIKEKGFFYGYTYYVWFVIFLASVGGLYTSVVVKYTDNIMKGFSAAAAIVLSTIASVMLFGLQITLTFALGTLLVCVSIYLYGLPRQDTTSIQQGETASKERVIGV
Chain of UniProt Q96QD8 (Q96QD8 whole entry, looked up): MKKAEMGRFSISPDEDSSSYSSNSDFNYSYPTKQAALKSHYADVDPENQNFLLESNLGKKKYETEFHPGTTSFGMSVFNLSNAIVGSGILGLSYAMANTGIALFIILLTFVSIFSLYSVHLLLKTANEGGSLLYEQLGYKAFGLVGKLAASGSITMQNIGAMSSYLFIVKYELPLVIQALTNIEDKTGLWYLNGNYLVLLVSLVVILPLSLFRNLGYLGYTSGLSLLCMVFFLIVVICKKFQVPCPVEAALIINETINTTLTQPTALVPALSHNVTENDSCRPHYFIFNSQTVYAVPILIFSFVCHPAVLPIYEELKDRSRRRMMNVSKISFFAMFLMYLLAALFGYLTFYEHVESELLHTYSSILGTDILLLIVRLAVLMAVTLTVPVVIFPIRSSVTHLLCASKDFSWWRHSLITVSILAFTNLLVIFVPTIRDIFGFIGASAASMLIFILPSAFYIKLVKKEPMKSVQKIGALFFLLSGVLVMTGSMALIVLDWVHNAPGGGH
Chain of UniProt Q7L7X3 (Q7L7X3 whole entry, looked up): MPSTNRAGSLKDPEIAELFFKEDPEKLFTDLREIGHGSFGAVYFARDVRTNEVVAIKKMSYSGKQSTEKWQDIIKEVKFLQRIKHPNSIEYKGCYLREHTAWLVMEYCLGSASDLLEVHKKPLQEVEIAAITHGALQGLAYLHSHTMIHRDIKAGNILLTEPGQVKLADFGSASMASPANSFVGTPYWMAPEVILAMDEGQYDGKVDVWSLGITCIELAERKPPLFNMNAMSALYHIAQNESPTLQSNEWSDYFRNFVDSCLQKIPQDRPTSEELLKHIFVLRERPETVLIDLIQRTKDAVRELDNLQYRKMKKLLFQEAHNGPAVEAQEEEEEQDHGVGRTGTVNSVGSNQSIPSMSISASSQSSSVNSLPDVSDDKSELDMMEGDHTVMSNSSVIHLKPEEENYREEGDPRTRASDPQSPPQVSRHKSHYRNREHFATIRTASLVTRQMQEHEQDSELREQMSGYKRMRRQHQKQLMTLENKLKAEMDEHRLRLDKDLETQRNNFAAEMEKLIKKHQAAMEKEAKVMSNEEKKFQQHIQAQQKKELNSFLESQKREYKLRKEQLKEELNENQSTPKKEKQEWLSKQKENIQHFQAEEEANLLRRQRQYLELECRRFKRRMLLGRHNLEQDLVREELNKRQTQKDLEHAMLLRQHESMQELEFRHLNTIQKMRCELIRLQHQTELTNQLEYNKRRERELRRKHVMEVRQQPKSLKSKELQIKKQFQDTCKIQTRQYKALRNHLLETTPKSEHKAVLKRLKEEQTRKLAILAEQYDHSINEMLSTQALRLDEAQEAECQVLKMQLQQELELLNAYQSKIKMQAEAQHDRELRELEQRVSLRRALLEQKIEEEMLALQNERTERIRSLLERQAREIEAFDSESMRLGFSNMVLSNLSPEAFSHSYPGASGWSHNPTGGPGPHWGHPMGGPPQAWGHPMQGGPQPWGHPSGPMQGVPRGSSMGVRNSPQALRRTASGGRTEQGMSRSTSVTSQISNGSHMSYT
Chain of UniProt O60749 (O60749 whole entry, looked up): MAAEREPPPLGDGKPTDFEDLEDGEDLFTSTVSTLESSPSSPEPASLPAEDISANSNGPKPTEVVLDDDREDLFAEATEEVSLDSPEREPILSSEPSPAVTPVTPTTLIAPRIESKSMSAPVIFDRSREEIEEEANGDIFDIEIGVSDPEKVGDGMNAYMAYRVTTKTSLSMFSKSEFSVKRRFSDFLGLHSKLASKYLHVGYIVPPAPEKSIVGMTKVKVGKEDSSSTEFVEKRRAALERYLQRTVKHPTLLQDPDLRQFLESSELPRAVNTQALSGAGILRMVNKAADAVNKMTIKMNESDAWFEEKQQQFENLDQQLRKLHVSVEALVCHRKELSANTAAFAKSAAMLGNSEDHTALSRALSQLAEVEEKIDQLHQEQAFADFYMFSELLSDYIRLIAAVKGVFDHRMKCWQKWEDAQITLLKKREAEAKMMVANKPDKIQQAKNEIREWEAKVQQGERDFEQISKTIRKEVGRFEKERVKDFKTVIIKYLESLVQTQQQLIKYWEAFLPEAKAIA
Chain of UniProt Q15582 (Q15582 whole entry, looked up): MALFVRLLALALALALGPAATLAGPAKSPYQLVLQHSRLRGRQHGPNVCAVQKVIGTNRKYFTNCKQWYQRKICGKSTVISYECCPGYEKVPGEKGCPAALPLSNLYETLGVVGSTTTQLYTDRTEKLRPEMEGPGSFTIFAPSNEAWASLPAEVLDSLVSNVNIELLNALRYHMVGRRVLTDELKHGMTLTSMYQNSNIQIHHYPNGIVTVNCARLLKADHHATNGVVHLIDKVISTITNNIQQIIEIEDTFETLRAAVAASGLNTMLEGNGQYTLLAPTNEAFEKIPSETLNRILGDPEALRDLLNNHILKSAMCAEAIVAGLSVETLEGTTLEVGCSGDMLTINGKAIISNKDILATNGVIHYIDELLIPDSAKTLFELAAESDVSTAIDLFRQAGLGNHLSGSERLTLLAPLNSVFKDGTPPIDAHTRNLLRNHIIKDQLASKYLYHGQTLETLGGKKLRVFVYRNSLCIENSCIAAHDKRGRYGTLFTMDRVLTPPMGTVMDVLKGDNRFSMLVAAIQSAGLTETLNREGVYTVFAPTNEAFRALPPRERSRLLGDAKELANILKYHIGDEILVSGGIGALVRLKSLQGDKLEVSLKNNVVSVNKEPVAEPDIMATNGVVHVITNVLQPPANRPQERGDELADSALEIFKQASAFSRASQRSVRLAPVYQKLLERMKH
Chain of UniProt Q6P1M0 (Q6P1M0 whole entry, looked up): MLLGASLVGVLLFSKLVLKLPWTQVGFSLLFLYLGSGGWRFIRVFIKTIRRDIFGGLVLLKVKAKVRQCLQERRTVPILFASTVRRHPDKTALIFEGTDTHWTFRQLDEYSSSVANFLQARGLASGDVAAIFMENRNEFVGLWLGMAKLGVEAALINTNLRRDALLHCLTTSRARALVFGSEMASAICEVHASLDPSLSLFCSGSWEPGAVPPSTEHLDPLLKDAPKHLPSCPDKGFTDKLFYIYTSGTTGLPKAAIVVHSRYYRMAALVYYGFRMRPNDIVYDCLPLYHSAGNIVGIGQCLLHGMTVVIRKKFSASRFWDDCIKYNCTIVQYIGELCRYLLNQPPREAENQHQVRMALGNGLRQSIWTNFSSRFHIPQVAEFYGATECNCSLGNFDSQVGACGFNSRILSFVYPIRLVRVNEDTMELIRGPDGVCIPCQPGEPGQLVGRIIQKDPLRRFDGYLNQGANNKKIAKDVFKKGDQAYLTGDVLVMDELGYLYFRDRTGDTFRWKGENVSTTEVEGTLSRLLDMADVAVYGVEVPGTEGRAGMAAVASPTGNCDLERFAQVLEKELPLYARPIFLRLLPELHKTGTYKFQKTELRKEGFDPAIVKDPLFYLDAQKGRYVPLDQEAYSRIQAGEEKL
Chain of UniProt O75663 (O75663 whole entry, looked up): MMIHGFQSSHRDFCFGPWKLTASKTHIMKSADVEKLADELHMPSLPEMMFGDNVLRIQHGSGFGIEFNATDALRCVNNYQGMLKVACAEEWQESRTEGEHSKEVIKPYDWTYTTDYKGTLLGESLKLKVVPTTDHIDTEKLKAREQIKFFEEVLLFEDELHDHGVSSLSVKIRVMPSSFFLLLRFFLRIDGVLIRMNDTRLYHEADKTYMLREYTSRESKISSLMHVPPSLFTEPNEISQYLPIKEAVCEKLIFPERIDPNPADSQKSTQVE
Chain of UniProt Q05519 (Q05519 whole entry, looked up): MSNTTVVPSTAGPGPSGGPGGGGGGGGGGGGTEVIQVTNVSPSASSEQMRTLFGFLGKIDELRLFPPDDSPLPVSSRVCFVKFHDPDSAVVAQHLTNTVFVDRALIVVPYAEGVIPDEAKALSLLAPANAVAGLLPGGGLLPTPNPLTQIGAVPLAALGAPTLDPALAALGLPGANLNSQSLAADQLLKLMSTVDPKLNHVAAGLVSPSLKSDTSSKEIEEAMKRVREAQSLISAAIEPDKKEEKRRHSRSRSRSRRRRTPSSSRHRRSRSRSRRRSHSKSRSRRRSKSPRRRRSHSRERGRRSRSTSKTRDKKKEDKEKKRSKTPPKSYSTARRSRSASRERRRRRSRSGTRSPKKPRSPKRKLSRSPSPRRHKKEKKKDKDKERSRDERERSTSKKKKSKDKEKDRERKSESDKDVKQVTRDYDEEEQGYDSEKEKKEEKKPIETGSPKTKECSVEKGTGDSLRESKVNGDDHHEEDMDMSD
Chain of UniProt O15400 (O15400 whole entry, looked up): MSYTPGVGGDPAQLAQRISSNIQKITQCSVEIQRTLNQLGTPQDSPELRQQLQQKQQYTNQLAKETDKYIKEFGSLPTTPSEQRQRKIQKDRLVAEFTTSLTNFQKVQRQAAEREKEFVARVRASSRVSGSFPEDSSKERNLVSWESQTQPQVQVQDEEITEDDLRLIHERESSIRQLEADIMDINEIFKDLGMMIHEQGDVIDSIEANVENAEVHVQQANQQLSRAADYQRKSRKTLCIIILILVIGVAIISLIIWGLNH
Chain of UniProt Q9BVV7 (Q9BVV7 whole entry, looked up): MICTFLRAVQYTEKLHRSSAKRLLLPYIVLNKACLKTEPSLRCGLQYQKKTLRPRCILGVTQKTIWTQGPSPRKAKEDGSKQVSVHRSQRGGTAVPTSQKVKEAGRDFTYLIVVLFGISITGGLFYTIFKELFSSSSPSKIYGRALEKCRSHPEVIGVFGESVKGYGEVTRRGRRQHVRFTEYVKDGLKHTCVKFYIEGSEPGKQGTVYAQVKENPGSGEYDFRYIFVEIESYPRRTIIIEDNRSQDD

Target	log2 fold change [1]	log2 fold change [2]	log2 fold change [3]	log2 fold change [4]	log2 fold change [5]	log2 fold change [6]	log2 fold change [7]	log2 fold change [8]	log2 fold change [9]	log2 fold change [10]	log2 fold change [11]	log2 fold change [12]	log2 fold change [13]	log2 fold change [14]	log2 fold change [15]	log2 fold change [16]	log2 fold change [17]	log2 fold change [18]	log2 fold change [19]	log2 fold change [20]
SRSF10 (UniProt O75494)	-0.179	0.07	-0.047	0.185	0.218	0.002	0.102	0.418	0.205	-0.396	-0.046	0.029	-0.076	-0.134	0.227	-0.027	-0.027	0.083	0.017	-0.045
SLC35A1 (UniProt P78382)	-0.057	0.119	-0.027	-0.049	-0.056	0.066	0.007	-0.055	0.059	0.138	-0.027	0	-0.045	0.06	-0.037	0.382 (active)	0	-0.07	-0.024	-0.05
TFB2M (UniProt Q9H5Q4)	0.037	-0.029	-0.013	-0.085	-0.136	-0.08	0.02	0.012	-0.03	0.005	-0.017	0	0.008	0.086	-0.077	0.035	0.073	-0.058	0.017	0.048
TFR2 (UniProt Q9UP52)	0.018	0.008	-0.011	-0.018	0.037	-0.146	0.02	0.02	0.02	-0.128	0.012	-0.018	-0.012	-0.036	-0.031	-0.018	-0.003	-0.029	-0.083	0.01
SLC38A2 (UniProt Q96QD8)	0.018	0.022	-0.057	-0.097	-0.12	-0.28 (active)	0.102	-0.053	0.019	0.01	0.118	0.026	0.067	0.062	-0.133	0.032	0.096	-0.107	-0.014	-0.039
TGFBI (UniProt Q15582)	0.026	0.149	0.045	-0.099	0.244	-0.044	0.05	-0.092	0.115	-0.039	-0.167	0.101	0.062	0.091	-0.082	0.157	-0.044	-0.255	-0.08	0.068
TAOK1 (UniProt Q7L7X3)	0.011	-0.057	-0.827 (active)	0.062	0.009	-0.031	0.018	-0.052	0.011	0.05	-0.009	0.007	-0.005	-0.013	0.065	0.023	0.011	-0.048	0.001	0.009
SPAG9 (UniProt O60271)	-0.003	-0.003	0.022	0	-0.045	-0.219 (active)	0.016	0.028	0.011	-0.004	0.023	-0.045	0.002	0.004	0.039	0.028	0.053	0.014	0.06	0.037
STARD9 (UniProt Q9P2P6)	-0.121	0.161	0.091	0.068	-0.156	-0.066	0.085	0.083	-0.053	-0.07	-0.29	0.01	-0.07	-0.048	0.144	-0.161	0.029	-0.035	-0.046	-0.017
SLC27A4 (UniProt Q6P1M0)	-0.042	0.022	-0.034	0.003	0.072	-0.11	-0.044	0.039	0.047	0.104	-0.074	-0.072	0.011	-0.096	-0.014	-0.039	-0.031	-0.017	0.021	0.056
TIMM21 (UniProt Q9BVV7)	-0.009	-0.02	-0.026	-0.01	0.011	-0.169	0.099	-0.02	-0.013	0.063	0.014	0.008	0.035	0.058	-0.121	0.032	0.067	-0.005	0.005	0.034
SRSF11 (UniProt Q05519)	-0.116	-0.014	-0.416 (active)	0.01	-0.049	-0.255	-0.005	-0.016	-0.011	0.026	-0.029	-0.058	0.009	0.032	-0.022	0.007	0.087	0.053	0.059	0.023
STX7 (UniProt O15400)	-0.01	0.024	0.011	-0.039	0.012	-0.087	-0.009	-0.109	0	0.017	-0.003	0.025	-0.002	0.055	-0.023	-0.036	0	0	-0.002	-0.02
SNX2 (UniProt O60749)	0.058	0.043	-0.135	-0.014	-0.154	-0.189	0.079	0.016	0.019	0.03	0.009	-0.022	0.02	0.012	0.021	0.013	0.052	-0.036	0.073	0.037
TIMM29 (UniProt Q9BSF4)	-0.202	0.024	-0.014	-0.101	0.008	0.071	-0.031	0.444 (active)	-0.004	-0.052	-0.007	-0.015	-0.023	-0.102	-0.037	-0.031	0.033	0	0.014	0.004
TIPRL (UniProt O75663)	-0.011	-0.005	-0.067	-0.007	-0.065	-0.173	0.048	-0.015	0.069	0.017	0.011	-0.017	0.007	0.013	-0.05	0.022	0.046	0.02	0.032	-0.007
